The values below come from the OligoGym collection.
Also: reference of the scale not given here.

One test addresses ALOX12B. Description: pooled miR-30 sensor sort-seq; sequence = guide strand. Particulars: shRNA.
TACTTCTCCAGTGCATTCCACA: the sensor-assay potency score (higher = more potent) is -0.953. On the same count and under the same terms, as for TCACATACTTCTCCAGTGCATT, the figure is -1.5; as for TACTGGTACCCAAAGAAGGTGT, -0.741; as for ATAATAGGTGATGATCTCCGTC, -0.228. For TAATAGGTGATGATCTCCGTCA, the sensor-assay potency score (higher = more potent) was -0.427. TTTGCAGTCCAACAGGCCGCGG: the sensor-assay potency score (higher = more potent) was -1.33. The same measure, in the same setting: as for TTGATCTGGACGGTGTATCGGG, the figure is -0.0019. On to TGCACATAGTTGCAGTACCAAG, for which the sensor-assay potency score (higher = more potent) is -2.04.

The target of the next test is ALPK1. Described as above. Conditions: shRNA.
The sequence TTGAACTTGTAAATGTTCCTTC had a sensor-assay potency score (higher = more potent) of 0.693.

As to TATACAGACCGACTGCACCAGG, the sensor-assay potency score (higher = more potent) is -1.24. Still for that read-out and setting: as for TAAATCGACCACAACATCTCTA, the figure is 0.166; as for TTCATTACATTCCACATGCTGG, -0.496. TTGTTCATAGAGTCTCTTGTTA came in with a sensor-assay potency score (higher = more potent) of 0.0334.

Consider TTGATGAAGATGATGAACCCAA, for which the sensor-assay potency score (higher = more potent) stood at 0.0893. Same read-out and setting: as for AAATCGACCACAACATCTCTAT, the figure is -0.634. On the same count and under the same terms, as for TTCACTAATTTCTTCTCCCTGC, the figure is -0.272; as for TTGCAGAGGAACTAAACCCTGA, -0.0397. In turn, TAACTTCTTGAGACAGAGCTTC showed a sensor-assay potency score (higher = more potent) of -0.293. The same measure, in the same setting: as for TCTGTTTTCACCACTTTCGTGT, the figure is 0.311.
